# Test results as given in PubChem BioAssay (NCATS).
# Results filed as inconclusive are left out. Entries that show only a call come without a potency. Active and inactive are the calls of the source. Calls come from the whole dose curve; as a rule, active = well fitted curve in the direction sought with a large enough effect; inconclusive = small, poorly fitted or top-dose-only effect, or another doubt; inactive = no such curve, though single readings can be large; an effect the other way counts as inactive or inconclusive.
# Assay: qHTS of pediatric cancer cell lines to identify multiple opportunities for drug repurposing: Primary screen for NB-EBc1 cells (AID 1347095); note: potency is the fitted concentration of half-maximal effect
# Settings: NB-EBc1 neuroblastoma viability, CellTiter-Glo luminescence, 48 h; series mostly up to 46 µM
# Outline: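 Viability was measured as metabolically active cells after 48 hours of treatment, read by CellTiter-Glo luminescence. Compounds were tested at multiple final concentrations, giving concentration-response curves.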
row,Structure (SMILES),Potency
1,CCOC(=O)C1=C(C)NC2=C(C(=O)CC(C)(C)C2)C1c1ccc(-c2ccccc2)cc1 (stereo not drawn),5.9 µM (active)
2,COC(=O)Nc1nc2ccc(C(=O)c3ccc(F)cc3)cc2[nH]1,0.264 µM (active)
3,CC(C)c1nn(-c2c(Cl)cccc2Cl)c2nc(Cc3ccc(OCCO)cc3)[nH]c(=O)c12,0.0935 µM (active)
4,COc1cc2c(Nc3ccc(NC(=O)c4ccccc4)cc3)ncnc2cc1OCCCN1CCOCC1,18.7 µM (active)
5,Cn1c(CNc2ccc(C(=N)N)cc2)nc2cc(C(=O)N(CCC(=O)O)c3ccccn3)ccc21,inactive
6,C[C@@H]1CN(CC(=O)Nc2ccc3c(c2)Cc2cccc(-c4cc(=O)cc(N5CCOCC5)o4)c2S3)C[C@H](C)O1,18.7 µM (active)

# Assay: qHTS of pediatric cancer cell lines to identify multiple opportunities for drug repurposing: Primary screen for U-2 OS cells (AID 1347096); note: nearly all actives have a fitted effect of over 50% in size
# Settings: U-2 OS viability, CellTiter-Glo luminescence, 48 h; series mostly up to 46 µM
# Outline: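 Viability after 48 h compound treatment at 37C, 500-1,000 cells/well, read as ATP luminescence with CellTiter-Glo. Primary screens used 11-point (MIPE, 0.78 nM-46 µM) or 8-point (NPC, 0.59 nM-46 µM) final concentrations; follow-up screens used 11-point dilutions.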
row,Structure (SMILES),Potency
1,CCCn1c(=O)c2[nH]c(-c3cnn(Cc4cccc(C(F)(F)F)c4)c3)nc2n(CC)c1=O,inactive
2,COc1cc(C(C)C)c2c(c1)S(=O)(=O)N(COc1cc(=O)n3cccc(OCCN4CCCCC4)c3n1)C2=O,inactive
3,Cn1cc(-c2ccncc2)c(-c2ccc(OCc3ccc4ccccc4n3)cc2)n1,inactive
4,O=C(O)C1(Cc2cccc(Nc3nccs3)n2)CCC(Oc2cccc(Cl)c2F)CC1 (stereo not drawn),inactive
5,CCC(=C(c1ccccc1)c1ccc(OCCN(C)C)cc1)c1ccccc1,inactive
6,C[C@]12CC[C@H](O)CC1=CCC1C2CC[C@]2(C)C(n3cnc4ccccc43)=CCC12 (stereo partly drawn),inactive
7,COC(=O)C1=C(C)NC(C)=C(C(=O)OCCN2CCN(C(c3ccccc3)c3ccccc3)CC2)C1c1cccc([N+](=O)[O-])c1 (stereo not drawn),inactive
